# Laboratory results taken from PubChem BioAssay AID687022 (Broad Institute, 2013).
# In all, about 1,000 compounds went through this assay and about 360 (36%) were called active.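 How the source made its calls: active means Fitted curve of melting temperature shift crosses the 1.0 threshold at or below the sample's highest valid tested concentration; inconclusive means Flat fit with activity 30 to 70, or invalid fit; inactive means Opposite direction, flat within 30, or no crossing.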 The list is a sample of the results.
# Biological target: Fibroblast growth factor 22 (Homo sapiens) (UniProt Q9HCT0)
# Test: FGF22 ligand-induced thermal stabilization – biophysical, thermal shift, cherry-pick, FGF22 synaptogenesis inhibitor project, dose response (AID 687022); further: reference of the scale not given here
# Conditions: recombinant FGF22 thermal shift, SYPRO orange melting; series mostly up to 38 µM
# Sequence of Fibroblast growth factor 22 (Homo sapiens) (Q9HCT0 whole entry, looked up): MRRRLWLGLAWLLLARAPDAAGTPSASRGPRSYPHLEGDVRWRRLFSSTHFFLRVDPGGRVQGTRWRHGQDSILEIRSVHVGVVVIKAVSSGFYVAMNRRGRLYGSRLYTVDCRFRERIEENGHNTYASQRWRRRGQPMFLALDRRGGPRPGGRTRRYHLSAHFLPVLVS
row,SMILES,Tm shift activity
1,CNC[C@H]1Oc2ccc(NC(=O)Cc3cn(C)c4ccccc34)cc2C(=O)N([C@H](C)CO)C[C@H]1C,inactive
2,COc1ccc(S(=O)(=O)N(C)C[C@@H]2Oc3ccc(NC(=O)Nc4ccccc4)cc3CC(=O)N([C@H](C)CO)C[C@@H]2C)cc1,inactive
3,COc1ccccc1C(=O)NNC(=O)c1ccc(NC(=O)c2ccccc2)cc1,inactive
4,CC(=O)Oc1ccc(C(=O)Nc2ccccc2C(=O)N2CCCCC2)cc1,inactive
5,CCCN(C)C[C@H]1Oc2cc(C#Cc3cccnc3)ccc2S(=O)(=O)N([C@H](C)CO)C[C@@H]1C,inactive
6,C[C@@H]1CN([C@@H](C)CO)C(=O)c2cccc(NC(=O)c3ccc(-c4nccs4)cc3)c2O[C@@H]1CN(C)C,inactive
7,CN(C)CC(=O)Nc1ccc2c(c1)[C@@H]1C[C@H](CC(=O)N(C)C)O[C@@H](CO)[C@@H]1O2,inactive
8,O=C1COc2ccc(S(=O)(=O)N3CCCC3)cc2N1,inactive
9,C[C@H]1CN([C@@H](C)CO)C(=O)c2cc(NS(=O)(=O)c3cn(C)cn3)ccc2O[C@H]1CN(C)Cc1ccccc1,inactive
10,OC[C@H]1[C@@H](c2ccc(-c3cccnc3)cc2)[C@@H]2CN(Cc3ccccn3)CCCCN12,inactive
11,O=C(C[C@H]1CC[C@H]2[C@@H](COC[C@@H](O)CN2C(=O)C2CC2)O1)NCc1ccncc1,inactive
12,Cc1nn(C)cc1NC(=O)C[C@H]1CC[C@@H]2[C@@H](COc3ccc(NC(=O)NC(C)C)cc3C(=O)N2C)O1,inactive
13,COc1cccc(NC(=O)N[C@H]2C=C[C@@H](CC(=O)N3CCN(C)CC3)O[C@H]2CO)c1,inactive
14,O=C1C=CCCN1S(=O)(=O)/C=C/c1ccccc1,inactive
15,CCOc1ccc(C(=O)CCC(=O)Nc2ccc(C)cn2)cc1,inactive
16,CCC(CC)CN1CCC(CN2C(=O)C(=O)NC[C@@H]2CC(C)C)CC1,inactive
17,O=C(C[C@H]1C[C@@H]2c3cc(NC(=O)NC4CCCC4)ccc3O[C@@H]2[C@H](CO)O1)NC1CCCC1,inactive

row,SMILES,Tm shift activity
1,Nc1nccc(-c2ccc(-n3cccc3)cc2)n1,inactive
2,CO[C@H]1CN(C)C(=O)c2ccc(NS(=O)(=O)c3ccc(Cl)cc3)cc2OC[C@@H](C)N(C(=O)NC(C)C)C[C@H]1C,inactive
3,COCCNC(=O)CCc1nnc2ccc(N3CCC(C)CC3)nn12,inactive
4,CC(C)(C)NC(=O)N1CCC(CO)(Cc2ccccc2Cl)CC1,inactive
5,CC(=O)N1[C@H](CO)[C@H](c2ccccc2)[C@H]1CN(C(=O)c1cccc(F)c1)C(C)C,inactive
6,Cc1noc(C)c1S(=O)(=O)Nc1ccc2c(c1)CC(=O)N([C@@H](C)CO)C[C@@H](C)[C@@H](CN(C)Cc1ccc(Cl)c(Cl)c1)O2,inactive
7,CCCNC(=O)N1[C@@H]2CN(C(=O)c3ccccc3)c3ccccc3[C@@H]2[C@@H]1CO,inactive
8,O=C(O)C1CSC(c2ccc3c(c2)OCO3)N1 (centres undefined),inactive
9,OC[C@@H]1[C@H](c2ccc(Br)cc2)[C@@H]2CN(Cc3cncnc3)CCCCN12,inactive
10,CO[C@H]1CN(C)C(=O)c2cc(NC(=O)CC(F)(F)F)ccc2OC[C@@H](C)N(C(C)=O)C[C@H]1C,inactive
11,CNC[C@H]1Oc2ccc(NC(=O)Nc3ccc(OC)cc3)cc2C(=O)N([C@H](C)CO)C[C@@H]1C,inactive
12,CNC[C@@H]1Oc2c(NS(=O)(=O)c3ccc(OC)cc3)cccc2C(=O)N([C@@H](C)CO)C[C@@H]1C,inactive
13,COc1ccc(S(=O)(=O)N(C)C[C@@H]2Oc3c(NC(=O)c4cc(C)nn4C)cccc3C(=O)N([C@H](C)CO)C[C@H]2C)cc1,inactive
14,COc1ccc(S(=O)(=O)N/N=c2\oc3c(OC)cccc3cc2S(=O)(=O)c2ccc(C)cc2)cc1OC,inactive
15,O=C(N[C@H]1CC[C@@H](CCNS(=O)(=O)c2ccc(F)cc2)O[C@H]1CO)C1CCCC1,inactive
16,CN1C(=O)c2cc(NC(=O)Cc3ccccc3)ccc2OC[C@@H]2O[C@H](CC(=O)O)CC[C@H]21,inactive
17,CO[C@@H]1CN(C)C(=O)c2cc(NC(=O)NC(C)C)ccc2OC[C@@H](C)N(C)C[C@@H]1C,inactive
